This note sets out measurements from PubChem BioAssay (Tox21).

A number with no mark means an inactive call. Activity calls are given as the source filed them. The call rests on the fitted dose curve; in most records, active means well fitted curve in the direction sought with a large enough effect in the repeat runs; inconclusive means weak or mixed curves; inactive means flat fitted curve, though single readings scatter.
On the % scale 0 is the no-effect control and ±100 the full control effect.

This test is described as follows: qHTS assay to test for compound auto fluorescence at 460 nm (blue) in HepG2 cells (AID 720687). As to conditions: autofluorescence 405/460 nm, 1 h; series mostly up to 91.3 µM. From the text: U.S. Tox21 Program National Center for Advancing Translational Sciences [NCATS] NIH Chemical Genomics Center [NCGC] U.S. Environmental Protection Agency [EPA] National Institutes of Environmental Health Sciences [NIEHS] National Toxicology Program [NTP] U.S. Food and Drug Administration [FDA] Tox21 Assay Overview: Compound auto fluorescence often interferes with screening of the compound library against various biological targets and signaling pathways. Some of these compounds may have fluorophoric properties. Such properties may interfere with the assay outputs resulting in false positives and/or negatives. To decrease such complications and ensure the compound activities are relevant in terms of biological response, the Tox21 10K compound library was screened for auto fluorescence. From the fluorophores used as reporter signals in our screening assays, the auto fluorescence equivalencies of compounds against three fluorophores have been evaluated: Triamterene, Fluorescein and Rose Bengal sodium for blue, green and red fluorescence, respectively. The fluorescence intensities were measured using Excitation/Emission wavelengths at 405/460nm, 485/535nm and 540/590nm for blue, green and red labels, respectively. This assay includes the blue fluorescence data.
Tox21 Assay Protocol Summary: 2,000 HepG2 cells in 5 uL of culture medium (MEM containing 10% FBS) per well were dispensed into black wall/clear bottom 1536-well plates using a Multidrop Combi Dispenser (ThermoFisher Scientific, Waltham, MA). The assay plates were incubated overnight at 37 C to allow cell attachment to the well bottom, followed by the transfer of 23 nL compound or DMSO vehicle by a pintool work station (Kalypsys , San Diego, CA). After the assay plates were incubated for 1 hr at 37 C and 5% CO2, fluorescence intensities in the assay plates were measured by an Envision (PerkinElmer, Shelton, CT) plate reader using three labels for measuring blue, green and red fluorescence at […] 460, 535 and 590 nm respectively.
Take `CCCCCCCCCCCBr`: the result was inactive.

As to `Nc1nc(Cl)cc(Cl)n1`, the result was inactive.

For the compound `Cc1ccc(OC(=O)CC(C)C)cc1`, the call was inactive.

Turning to `CN(C)c1cc(NC(=O)CNC(C)(C)C)c(O)c2c1C[C@H]1C[C@H]3[C@H](N(C)C)C(=O)C(C(N)=O)=C(O)[C@@]3(O)C(=O)C1=C2O`, the result was inactive.

For `Cc1nc2ccc(Cl)cc2[nH]1`, the compound was classed as inactive.

For `COc1ccc2cc(CCC(C)=O)ccc2c1`, the fluorescence, % of fluorescent control is 0.0207% [at 18.6 µM].

Regarding `CC1=C(O)C(=O)CO1`, the compound was classed as inactive.

Consider `C=COCCCCO`, for which the outcome was inactive.

In the case of `CC(C)C[P+](C)(CC(C)C)CC(C)C`, the compound was classed as inactive.

`CCCC[O][Al]([O]CCCC)[O]CCCC`: the compound was classed as inactive.

For the compound `O=c1[nH]c(=O)c2cn[nH]c2[nH]1`, the compound was called inactive.

With `Cc1ccc(S(=O)(=O)NC(=O)NN2CC3CCCC3C2)cc1` (stereo not given), the fluorescence, % of fluorescent control is -0.0447% [at 18.6 µM].

As to `O=CN1CCCCC1`, the result was inactive.

For the compound `CNCCc1ccccn1`, the fluorescence, % of fluorescent control is 0.114% [at 18.6 µM].

Turning to `CCO[Si](CC(C)C)(OCC)OCC`, the compound was classed as inactive.

`CCCCCC(=O)CC`: the compound was called inactive.

For `Cc1cc(C)c(C)c(C)c1`, the compound was called inactive.

In the case of `O=C[C@@H](O)[C@H](O)[C@H](O)CO`, the call was inactive.

Take `O=C1CC2(CCCC2)CC(=O)N1CCNCC1COc2ccccc2O1` (stereo not given): the compound was called inactive.

As to `CCCCCCCCC1CO1` (stereo not given), the outcome was inactive.

Turning to `CCOC(=O)CC`, the result was inactive.

Consider `CCCC(=O)CC`, for which the outcome was inactive.

Regarding `COc1cc(OC)cc(OC)c1`, the call was inactive.

As to `O=Cc1ccc(C(=O)O)cc1`, the result was inactive.

Turning to `C[Si](C)(C)O[Si](O)(O)O`, the call was inactive.

Regarding `C/C=C(\C)C=O`, the compound was called inactive.

For the compound `COc1cc(NS(=O)(=O)c2ccc(N)cc2)ncn1`, the fluorescence, % of fluorescent control was -0.0071% [at 18.6 µM].

On to `O=S(=O)(O)c1cc(I)c(O)c2ncccc12`, for which the result was inactive.

As for `C[C@@H]1NC(=O)[C@@H](N)CNC(=O)[C@H](C2CCNC(N)=N2)NC(=O)/C(=C/NC(N)=O)NC(=O)[C@H](CNC(=O)C[C@@H](N)CCCN)NC1=O` (stereo not given in full), the call was inactive.

Take `CCCCCCCCCCCCCCCC(=O)OC`: the fluorescence, % of fluorescent control is 0.0931% [at 18.6 µM].

Regarding `CC(C)(O)c1ccc(C(C)(C)O)cc1`, the compound was classed as inactive.

In the case of `N=C(N)N`, the compound was classed as inactive.

As to `CCCOc1ccc(C(=O)OCCN(CC)CC)cc1N`, the result was inactive.

For the compound `CC(C)(C)OC(=O)c1ccccc1C(=O)O`, the outcome was inactive.

With `Cc1ccc2ccccc2n1`, the call was inactive.

In the case of `C[C@@H](CN1CC(=O)NC(=O)C1)N1CC(=O)NC(=O)C1`, the compound was called inactive.

As for `CCCCCCCC(=O)N(C)C`, the compound was classed as inactive.

Consider `Cc1ccc(O)c([N+](=O)[O-])c1`, for which the result was inactive.

In the case of `NS(=O)(=O)c1cc2c(cc1C(F)(F)F)NCNS2(=O)=O`, the fluorescence, % of fluorescent control was -0.066% [at 18.6 µM].

On to `Cc1cccc(N)n1`, for which the call was inactive.
